Article PMC4336329 (PLoS ONE, 2015)
Among all 310,000 compounds or so, about 14,000 (4.5%) showed an effect of 50% or more. Effects have a minus sign here. This is one part of a sample in which strong results are shown more often than they occur.

Each molecule was assayed against human ether-à-go-go-related gene (hERG) potassium channel (human, UniProt Q12809) (assay: primary screen, population patch clamp on CHO cells stably expressing hERG; higher = less effect of the substance).
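Also: peak tail current of the secondary pulse compared with the same well before compound.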

Sequence of human ether-à-go-go-related gene (hERG) potassium channel (Q12809 whole entry, looked up): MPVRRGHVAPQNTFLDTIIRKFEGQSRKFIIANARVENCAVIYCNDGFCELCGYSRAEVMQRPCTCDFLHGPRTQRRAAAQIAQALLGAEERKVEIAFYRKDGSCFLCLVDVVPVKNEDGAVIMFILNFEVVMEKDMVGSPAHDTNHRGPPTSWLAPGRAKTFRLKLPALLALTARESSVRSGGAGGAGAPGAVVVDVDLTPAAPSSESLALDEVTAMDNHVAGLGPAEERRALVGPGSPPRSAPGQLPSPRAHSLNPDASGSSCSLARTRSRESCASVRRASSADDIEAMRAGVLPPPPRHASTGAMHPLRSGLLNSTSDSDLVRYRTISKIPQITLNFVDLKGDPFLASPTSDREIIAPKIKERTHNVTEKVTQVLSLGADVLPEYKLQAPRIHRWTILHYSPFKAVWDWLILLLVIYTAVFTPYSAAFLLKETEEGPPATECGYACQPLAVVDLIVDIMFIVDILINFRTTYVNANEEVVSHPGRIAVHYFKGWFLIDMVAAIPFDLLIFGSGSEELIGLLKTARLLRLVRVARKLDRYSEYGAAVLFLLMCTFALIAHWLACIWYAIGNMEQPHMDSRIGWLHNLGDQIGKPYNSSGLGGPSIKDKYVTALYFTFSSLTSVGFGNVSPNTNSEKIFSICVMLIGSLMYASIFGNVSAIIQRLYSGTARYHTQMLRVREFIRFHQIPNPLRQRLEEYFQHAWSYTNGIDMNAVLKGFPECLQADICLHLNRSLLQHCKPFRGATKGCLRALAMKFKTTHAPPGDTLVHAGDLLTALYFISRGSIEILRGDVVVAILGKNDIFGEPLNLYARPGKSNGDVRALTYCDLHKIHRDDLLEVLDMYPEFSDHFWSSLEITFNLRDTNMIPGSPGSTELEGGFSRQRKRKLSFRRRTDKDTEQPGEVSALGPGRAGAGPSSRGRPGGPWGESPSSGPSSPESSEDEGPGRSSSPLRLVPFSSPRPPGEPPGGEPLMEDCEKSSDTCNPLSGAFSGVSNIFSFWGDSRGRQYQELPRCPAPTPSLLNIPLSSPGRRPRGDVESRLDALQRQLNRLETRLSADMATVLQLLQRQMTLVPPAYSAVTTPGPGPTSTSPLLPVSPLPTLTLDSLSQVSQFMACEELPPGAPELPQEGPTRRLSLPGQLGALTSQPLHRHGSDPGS

Point of comparison: Cc1ccc(Cn2cccc(NC(=O)NCc3ccccc3)c2=O)cc1, “hERG current change (%, negative = inhibition) at 10uM” value -6.27%. Against it:
- CN1CCc2c(sc(NC(=O)c3ccc4ccccc4c3)c2C(N)=O)C1.Cl — higher, -5.05%
- CN1CCc2c(sc(NC(=O)c3cc(Cl)sc3Cl)c2C(N)=O)C1.Cl — lower, -59.8%
- CC(=O)N1CCc2c(sc(NC(=O)C3CCCN3S(=O)(=O)c3cccs3)c2C(N)=O)C1 (stereo not drawn) — higher, -2.88%
- CN1CCc2c(sc(NC(=O)C3CCCCC3)c2C(N)=O)C1.Cl — higher, 2.22%
- CN1CCc2c(sc(NC(=O)c3ccco3)c2C(N)=O)C1.Cl — lower, -17%
- CN1CCc2c(sc(NC(=O)C3CCCN3S(=O)(=O)c3ccc(Cl)s3)c2C(N)=O)C1.Cl (stereo not drawn) — lower, -63.6%
- Cc1ccc(-n2cnc3ncnc(-c4ccccc4)c32)cc1 — lower, -6.83%
- Cc1ccc2[nH]c3c(c2c1)CN(C)CC3.Cl — higher, -5.01%
- O=C(CN(C(=O)c1csnn1)c1cccc(Cl)c1)NC1CCCC1 — higher, -2.38%
- COc1ccc(CCC(=O)NNC(=O)Nc2ccc(C(C)C)cc2)cc1 — higher, 23.8%
- COc1ccc(NC(=O)CN2CCN(c3ccccn3)CC2)cc1Cl — lower, -17.4%
- COc1ccc(CC(NC(C)=O)C(=O)NC2CCN(S(=O)(=O)c3ccccc3)CC2)c(OC)c1 (stereo not drawn) — higher, 20.5%
- COCc1ccc(CN2CCCC(CO)(Cc3cccc(Cl)c3)C2)o1 (stereo not drawn) — lower, -46.1%
- COc1ccc(F)c(CN2CCCC(CO)(Cc3cccc(Cl)c3)C2)c1 (stereo not drawn) — lower, -30.6%
- COc1ccccc1/C=C/CN1CCOCC1 — higher, -3.9%
- COc1cccc(CC2(CO)CCCN(C/C=C/c3ccccc3OC)C2)c1 (stereo not drawn) — lower, -73.2%
- COc1ccc(CC2(CO)CCN(C/C=C/c3ccccc3OC)CC2)cc1 — lower, -72.8%
- COc1ccccc1/C=C/CN1CCCC(CO)(CCc2ccccc2)C1 (stereo not drawn) — lower, -74.7%
- COc1ccccc1/C=C/CN1CCCCC1 — higher, -2.31%
- COc1ccccc1/C=C/CN1CCC(CO)(Cc2ccccc2)CC1 — lower, -37.9%
- COc1ccc(/C=C/CN2CCCC(CO)(Cc3cccc(Cl)c3)C2)cc1 (stereo not drawn) — lower, -50.8%
- COc1ccccc1/C=C/CN1CCSCC1 — higher, -3.74%
- C=CCC1NS(=O)(=O)OC2CCCC12 (stereo not drawn) — higher, 10.6%
- NC(=O)c1ccc[n+]([C@H]2O[C@@H](COP(=O)([O-])OP(=O)(O)OC[C@H]3O[C@@H](n4cnc5c(N)ncnc54)[C@H](O)[C@@H]3O)[C@H](O)[C@@H]2O)c1 — higher, 12.1%
- Cc1c(C(=O)NN2CCOCC2)oc2c1ccc1ccccc12 — higher, 2.24%
- Cc1ccc(C(=O)OCc2nnc(-c3ccccc3)o2)cc1S(=O)(=O)N1CCOCC1 — lower, -26.7%
- CN1CCN(C(=O)CC2(CC(=O)O)CCCC2)CC1.Cl — higher, -1.66%
- CCn1c(CNC(=O)c2cccc(C)c2)nnc1SCC(=O)Nc1nnc(C)s1 — higher, 15.4%
- Cn1c(=O)c(=O)n(C)c2cc(S(=O)(=O)NCCOc3ccccc3Cl)ccc21 — higher, 1.26%
- COc1ccccc1/C=C/CN1CCCC(CO)(Cc2cccc(Cl)c2)C1 (stereo not drawn) — lower, -69.6%
- COc1ccc(C2CC(=O)c3cc(OC)c(OC)cc32)cc1OC (stereo not drawn) — higher, 20.7%
- COc1ccc(CN(C)C(C)C(=O)Nc2cccc3ccccc23)cc1 (stereo not drawn) — lower, -14.1%
- Cc1ccc(NC(=O)C2CC(=O)Nc3nncn32)cc1 (stereo not drawn) — higher, 14.4%
- O=C(COC(=O)c1ccc(O)cc1)NCC1COc2ccccc2O1 (stereo not drawn) — higher, -3.35%
- COc1ccc(/C=C/C(=O)NC(=S)NNC(=O)c2ccco2)cc1 — higher, 13.8%
- Cc1ccc(/C(O)=C2/C(=O)C(=O)N(CCN3CCOCC3)C2c2cccs2)cc1 (stereo not drawn) — higher, 8.67%
- c1ccc(-c2csc3nnc(SCc4ccc5c(c4)OCO5)n23)cc1 — lower, -71.4%
- Cc1ccc(-c2csc3nnc(SCC(=O)Nc4nsc(-c5ccccc5)n4)n23)cc1 — lower, -62.9%
- Cc1ccc(-c2nc(NC(=O)CSc3nnc4scc(-c5ccccc5)n34)ns2)cc1 — higher, -1.19%
- O=C(CSc1nnc2scc(-c3ccccc3)n12)N1CCN(Cc2ccccc2)CC1 — lower, -41.8%
- c1ccc(-c2csc3nnc(SCc4ccc5c(c4)OCCO5)n23)cc1 — higher, -3.29%
- O=C(CSc1nnc2scc(-c3ccccc3)n12)Nc1nsc(-c2ccccc2)n1 — lower, -40.1%
- O=C(CSc1nnc2scc(-c3ccccc3)n12)NCc1ccc2c(c1)OCO2 — lower, -21.1%
- Cc1ccc(-c2csc3nnc(SCC(=O)N4CCN(Cc5ccccc5)CC4)n23)cc1 — lower, -55.3%
- Cn1c(SCC(=O)N2CCN(Cc3ccccc3)CC2)nnc1-c1ccncc1 — higher, -2.39%
- CCOc1ccccc1NC(=O)C(Sc1nnnn1C)c1ccccc1 (stereo not drawn) — lower, -21.2%
- Cn1c(NC(=O)c2ccccc2)c(-c2cccs2)c(=O)c2ccccc21 — higher, 7.07%
- CC(=O)c1ccc(N=Nc2c(C)[nH]n(-c3ccccc3)c2=O)cc1 — higher, 8.59%
- CC1CCN(C(=S)c2cn(Cc3ccc(F)cc3)c3ccccc23)CC1 — higher, -1.82%
- COc1cc(/C=C/C(=O)O)cc(S(=O)(=O)Nc2ccc3nc(C)sc3c2)c1OC — higher, 26.5%
- CCOc1ccccc1NC(=O)c1ccc(OCC)c([N+](=O)[O-])c1 — lower, -10.3%
- CCOc1ccc(C(=O)Nc2ccccc2CC)cc1[N+](=O)[O-] — lower, -21.9%
- CCOc1ccc(C(=O)Nc2ccccc2C#N)cc1[N+](=O)[O-] — lower, -55.6%
- CCOc1ccc(C(=O)NC(=S)Nc2ccccc2N2CCCCC2)cc1[N+](=O)[O-] — higher, 11.7%
- CCOc1ccc(C(=O)NC(=S)Nc2ccccc2N2CCC(C)CC2)cc1[N+](=O)[O-] — higher, 5.75%
- CCOc1ccc(C(=O)Nc2ccccc2N2CCN(C(=O)c3ccccc3)CC2)cc1[N+](=O)[O-] — lower, -83.3%
